{"source": "the supplement of paper PMC10720658", "note": "± gives the standard deviation of the averaged measurements.", "data": [{"system": "AEK1 (Tb927.3.2440)", "assay": "percent reduction in TR-FRET probe signal relative to DMSO control; higher = stronger displacement of ATP-site probe (binding)", "conditions": "1 µM; incubation time 1 h", "units": {"percent reduction in TR-FRET probe signal": "%"}, "values": [{"smiles": "CS(=O)(=O)N1CCc2c(-c3cnc(N)nc3)nc(N3CCOCC3)nc21", "percent reduction in TR-FRET probe signal": "-5.47 ± 9.1"}, {"smiles": "FC(F)c1nc2ccccc2n1-c1nc(N2CCOCC2)nc(N2CCOCC2)n1", "percent reduction in TR-FRET probe signal": "-1.21 ± 9.1"}, {"smiles": "O=C(NCc1cccc(O)c1)Nc1nc(-c2ccncc2)cs1", "percent reduction in TR-FRET probe signal": "-10 ± 8.6"}, {"smiles": "CS(=O)c1ccc(-c2nc(-c3ccc(F)cc3)c(-c3ccncc3)[nH]2)cc1", "note": "(stereo not drawn)", "percent reduction in TR-FRET probe signal": "-6.83 ± 8.7"}, {"smiles": "COc1cc2nccc(Oc3ccc(NC(=O)C4(C(=O)Nc5ccc(F)cc5)CC4)cc3)c2cc1OC", "percent reduction in TR-FRET probe signal": "-3.97 ± 6.1"}, {"smiles": "N#Cc1c(NC(=O)c2cccc3ccccc23)sc2c1CCCC2", "note": "[JNK Inhibitor IX]", "percent reduction in TR-FRET probe signal": "-3.71 ± 5.5"}, {"smiles": "COc1cc2nccc(Oc3ccc(NC(=O)Nc4ccc(F)cc4F)c(F)c3)c2cc1OC", "percent reduction in TR-FRET probe signal": "10.2 ± 11"}, {"smiles": "O=c1cc(-c2ccccc2)oc2c(O)c(O)ccc12", "note": "[7,8-Dihydroxyflavone]", "percent reduction in TR-FRET probe signal": "-6.52 ± 5.7"}, {"smiles": "O=C(c1ccc(Nc2nccc(-c3cc4ccccc4s3)n2)cc1)N1CCC(N2CCCC2)CC1", "note": "[IKK-16 (IKK Inhibitor VII)]", "percent reduction in TR-FRET probe signal": "4.07 ± 9.4"}, {"smiles": "Cl.Cl.OC(c1cc(-c2ccc(Cl)cc2)nc2ccccc12)C1CCCCN1", "note": "(stereo not drawn) [Vacquinol-1]", "percent reduction in TR-FRET probe signal": "-5.59 ± 3.7"}, {"smiles": "Cn1sc(=O)n(Cc2ccccc2)c1=O", "percent reduction in TR-FRET probe signal": "-18.6 ± 15"}, {"smiles": "COc1ccc2cc(-c3[nH]c(-c4ccc(S(C)=O)cc4)nc3-c3ccncc3)ccc2c1", "note": "(stereo not drawn) [Tie2 kinase inhibitor]", "percent reduction in TR-FRET probe signal": "2.05 ± 9.9"}, {"smiles": "NC(=O)Nc1cc(-c2cccc(F)c2)sc1C(=O)N[C@H]1CCCNC1", "percent reduction in TR-FRET probe signal": "48.5 ± 24"}, {"smiles": "Cc1ccc(Nc2nccc(N(C)c3ccc4c(C)n(C)nc4c3)n2)cc1S(N)(=O)=O", "note": "[Pazopanib]", "percent reduction in TR-FRET probe signal": "7.95 ± 16"}, {"smiles": "Cc1cc(Nc2cc(N3CCN(C)CC3)nc(Sc3ccc(NC(=O)C4CC4)cc3)n2)n[nH]1", "note": "[VX-680 (Tozasertib, MK-0457)]", "percent reduction in TR-FRET probe signal": "10.3 ± 20"}, {"smiles": "CN(C)C/C=C/C(=O)Nc1cc2c(Nc3ccc(F)c(Cl)c3)ncnc2cc1O[C@H]1CCOC1", "note": "[Afatinib (BIBW2992)]", "percent reduction in TR-FRET probe signal": "15.6 ± 31"}, {"smiles": "CN([C@@H](Cc1ccc(OS(=O)(=O)c2cccc3cnccc23)cc1)C(=O)N1CCN(c2ccccc2)CC1)S(=O)(=O)c1cccc2cnccc12", "percent reduction in TR-FRET probe signal": "0.31 ± 8.8"}, {"smiles": "CC(C)CCN1c2nc(Nc3cc(F)c(O)c(F)c3)ncc2N(C)C(=O)C1C", "note": "(stereo not drawn)", "percent reduction in TR-FRET probe signal": "-13.7 ± 9.2"}, {"smiles": "CCN(CC)CCNC(=O)c1c(C)[nH]c(/C=C2\\C(=O)Nc3ccc(F)cc32)c1C.O=C(O)C[C@H](O)C(=O)O", "note": "[Sunitinib Malate]", "percent reduction in TR-FRET probe signal": "14.7 ± 14"}, {"smiles": "FC(F)(F)c1ccc(/C=C/c2nc(COc3ccc(CCCCn4ccnn4)cc3)co2)cc1", "note": "[Mubritinib (TAK 165)]", "percent reduction in TR-FRET probe signal": "0.627 ± 0.93"}, {"smiles": "CNC(=O)c1ccccc1Nc1nc(Nc2ccc(N3CCOCC3)cc2OC)ncc1Cl", "percent reduction in TR-FRET probe signal": "25.1 ± 15"}, {"smiles": "Oc1ccc(-c2nc(-c3ccc(F)cc3)c(-c3ccncc3)[nH]2)cc1", "percent reduction in TR-FRET probe signal": "-5.77 ± 4"}, {"smiles": "C[C@@H](NC(=O)c1ncnc(N)c1Cl)c1ncc(C(=O)Nc2cc(C(F)(F)F)c(Cl)cn2)s1", "percent reduction in TR-FRET probe signal": "-3.59 ± 11"}, {"smiles": "COc1c(C)c(C(=O)c2ccc(N)c(C(=O)[O][Na])c2)n2ccccc12", "percent reduction in TR-FRET probe signal": "6.59 ± 7.5"}, {"smiles": "O=c1c(O)c(-c2ccc(O)c(O)c2)oc2cc(O)cc(O)c12", "note": "[Quercetin]", "percent reduction in TR-FRET probe signal": "8.35 ± 5.3"}, {"smiles": "O=C(NC[C@H](O)CO)c1ccncc1Nc1ccc(I)cc1F", "percent reduction in TR-FRET probe signal": "8.42 ± 5"}, {"smiles": "CC(C)(C)Cn1c(N)nc2ccc(-c3[nH]c(C(C)(C)C)nc3-c3ccc(F)cc3)nc21.CS(=O)(=O)O.CS(=O)(=O)O", "percent reduction in TR-FRET probe signal": "-14.9 ± 5.8"}, {"smiles": "O=C(Nc1cc(C(F)(F)F)cc(C(F)(F)F)c1)c1cc(Cl)ccc1O", "percent reduction in TR-FRET probe signal": "8.68 ± 3.7"}, {"smiles": "COc1ccc2c(c1)c(C1=C(c3c[nH]c4ccccc34)C(=O)NC1=O)cn2CCCN(C)C", "percent reduction in TR-FRET probe signal": "4.65 ± 14"}, {"smiles": "Cc1cc(NC(=O)c2cccc(NC(=O)/C=C/CN(C)C)c2)ccc1Nc1nccc(-c2cccnc2)n1", "percent reduction in TR-FRET probe signal": "-7.17 ± 15"}, {"smiles": "CC(C)CC(=O)Nc1n[nH]c2c1CN(C(=O)C1CCN(C)CC1)C2(C)C", "percent reduction in TR-FRET probe signal": "-0.07 ± 7.6"}, {"smiles": "CCN(CC)CCCCNc1ncc2cc(-c3cc(OC)cc(OC)c3)c(NC(=O)NC(C)(C)C)nc2n1", "percent reduction in TR-FRET probe signal": "-17.7 ± 31"}, {"smiles": "CCOc1ccn(-c2ccc(F)cc2)c(=O)c1C(=O)Nc1ccc(Oc2ccnc(N)c2Cl)c(F)c1", "percent reduction in TR-FRET probe signal": "-0.77 ± 15"}]}]}
